Measured values published in PubChem BioAssay AID1159580 (chemical genetic matrix, 2015).
Among all 5,500 compounds or so, about 2,000 (36%) were called active. Another 18% or so got no clear call; they are omitted. Rule as the data show it: active = normalized growth mostly below about 0.91 (no sharp cut-off); inconclusive = no clear call, values can overlap the other calls; inactive = mostly above about 0.92. The list shows a part of the results.

Experiment: chemical genetic growth profiling, strain panel (AID 1159580);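 also: tested at 20 µM; growth read once vehicle control cultures reached saturation at 30 °C; 1 = growth at the plate median or of vehicle wells; lower values mean less growth of the strain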
Conditions: S. cerevisiae deletion strains, growth OD
[1] = locus YDL101C, strain DUN1, active compounds read low
[2] = locus YHR030C, strain SLT2, active compounds read low
[3] = locus YHR079C, strain IRE1, active compounds read low
[4] = locus YJL095W, strain BCK1, active compounds read low
[5] = locus YJR066W, strain TOR1, active compounds read low
[6] = locus YLR113W, strain HOG1, active compounds read low
[7] = locus YNL183C, strain NPR1, active compounds read low
[8] = locus YOR231W, strain MKK1, active compounds read low
[9] = locus YPL256C, strain CLN2, active compounds read low

Measured: normalized growth

Cc1nn(C)c(C(=O)Sc2ccc(OC(F)(F)F)cc2)c1[N+](=O)[O-]
active: [2] 1.25 [resistant] | [6] 0.834
inactive: locus YAR019C, strain CDC15, active compounds read low 0.977 | locus YBL105C, strain PKC1, active compounds read low 0.974 | locus YBR135W, strain CKS1, active compounds read low 0.969 | locus YBR136W, strain MEC1, active compounds read low 0.984 | locus YBR160W, strain CDC28, active compounds read low 0.977 | locus YDL017W, strain CDC7, active compounds read low 0.977 | locus YDL028C, strain MPS1, active compounds read low 0.985 | [1] 0.978 | locus YDL108W, strain KIN28, active compounds read low 0.98 | locus YDL132W, strain cdc53, active compounds read low 0.952 | locus YDL214C, strain PRR2, active compounds read low 0.946 | locus YDR052C, strain DBF4, active compounds read low 0.983 | locus YDR054C, strain cdc34, active compounds read low 0.952 | locus YDR226W, strain ADK1, active compounds read low 0.982 | locus YDR477W, strain SNF1, active compounds read low 0.993 | locus YER123W, strain YCK3, active compounds read low 0.895 | locus YER133W, strain GLC7, active compounds read low 1 | locus YFL009W, strain cdc4, active compounds read low 0.965 | locus YFL029C, strain CAK1, active compounds read low 0.978 | locus YFR003C, strain YPI1, active compounds read low 0.978 | locus YFR019W, strain FAB1, active compounds read low 0.972 | locus YFR028C, strain CDC14, active compounds read low 0.987 | locus YGR040W, strain KSS1, active compounds read low 1.03 | locus YGR052W, strain FMP48, active compounds read low 0.988 | locus YGR092W, strain DBF2, active compounds read low 0.939 | [3] 0.977 | locus YHR082C, strain KSP1, active compounds read low 0.947 | locus YHR205W, strain SCH9, active compounds read low 0.611 | locus YIL147C, strain SLN1, active compounds read low 0.985 | [4] 0.947 | locus YJL128C, strain PBS2, active compounds read low 0.87 | locus YJL157C, strain FAR1, active compounds read low 0.978 | locus YJR016C, strain ILV3, active compounds read low 0.977 | locus YJR066W, strain TOR1 (second series), active compounds read low 1.02 | [5] 0.936 | locus YKL048C, strain ELM1, active compounds read low 0.989 | locus YKL067W, strain YNK1, active compounds read low 0.96 | locus YKL101W, strain HSL1, active compounds read low 0.985 | locus YKL193C, strain SDS22, active compounds read low 0.975 | locus YKL203C, strain TOR2, active compounds read low 1.13 | locus YLR133W, strain CKI1, active compounds read low 0.949 | locus YLR403W, strain SFP1, active compounds read low 0.99 | locus YML070W, strain DAK1, active compounds read low 0.959 | locus YMR001C, strain CDC5, active compounds read low 0.979 | locus YMR205C, strain PFK2 (second series), active compounds read low 0.965 | locus YMR277W, strain FCP1, active compounds read low 0.968 | locus YNL006W, strain LST8, active compounds read low 0.974 | locus YNL020C, strain ARK1, active compounds read low 0.95 | locus YNL161W, strain CBK1, active compounds read low 0.98 | [7] 1.04 | locus YNL207W, strain RIO2, active compounds read low 0.989 | locus YNL222W, strain SSU72, active compounds read low 0.976 | locus YNL307C, strain MCK1 (second series), active compounds read low 0.918 | locus YOL078W, strain AVO1, active compounds read low 0.972 | locus YOL136C, strain PFK27, active compounds read low 0.935 | locus YOR061W, strain CKA2, active compounds read low 0.95 | locus YOR119C, strain RIO1, active compounds read low 1.11 | [8] 0.884 | locus YOR329C, strain SCD5, active compounds read low 0.982 | locus YPL031C, strain PHO85, active compounds read low 1.01 | locus YPL153C, strain RAD53, active compounds read low 1.03 | locus YPL204W, strain HRR25, active compounds read low 1.06 | locus YPL209C, strain IPL1, active compounds read low 0.981 | [9] 0.952 | locus YPR025C, strain CCL1, active compounds read low 0.981 | locus YPR106W, strain ISR1, active compounds read low 0.959 | locus YPR111W, strain DBF20, active compounds read low 0.932 | strain NNK1, active compounds read low 0.955 | strain TSCII, active compounds read low 0.982

Cc1nn(C)c(C)c1[N+](=O)[O-]
inactive: locus YAL013W, strain DEP1, active compounds read low 0.996 | locus YBR229C, strain ROT2, active compounds read low 1.03 | [1] 0.992 | locus YDL134C, strain PPH21, active compounds read low 1 | locus YDR150W, strain NUM1, active compounds read low 0.939 | locus YEL061C, strain CIN8, active compounds read low 1 | locus YGR078C, strain PAC10, active compounds read low 0.999 | locus YGR229C, strain SMI1, active compounds read low 1.01 | [2] 1.01 | locus YHR087W, strain rtc3, active compounds read low 1.02 | locus YJR043C, strain POL32, active compounds read low 0.997 | locus YJR075W, strain HOC1, active compounds read low 0.988 | locus YKL190W, strain CNB1, active compounds read low 1 | locus YLR039C, strain RIC1, active compounds read low 0.998 | locus YLR058C, strain SHM2 (second series), active compounds read low 1.01 | locus YLR085C, strain ARP6, active compounds read low 1.02 | locus YLR262C, strain YPT6, active compounds read low 0.993 | locus YML094W, strain GIM5, active compounds read low 0.994 | locus YMR219W, strain ESC1, active compounds read low 1.02 | locus YMR307W, strain GAS1, active compounds read low 0.994 | locus YNL128W, strain TEP1, active compounds read low 1.01 | locus YNL153C, strain GIM3, active compounds read low 1 | locus YNL298W, strain CLA4 (second series), active compounds read low 1.01 | locus YNL322C, strain KRE1, active compounds read low 0.996 | locus YNR030W, strain Alg12, active compounds read low 1.02 | locus YOL006C, strain TOP1, active compounds read low 1.05 | locus YPL055C, strain LGE1, active compounds read low 0.867 | locus YPL241C, strain CIN2, active compounds read low 1 | locus YPR135W, strain CTF4, active compounds read low 1.03

OC[C@@H](O)[C@@H](O)[C@H](O)[C@@H](O)CO
inactive: [2] 0.986 | [3] 0.96 | [4] 0.992 | [5] 0.946 | [6] 0.989 | [7] 0.947 | [8] 0.989 | [9] 1.01

CCCc1cc(C(N)=S)ccn1
inactive: locus YAL021C, strain ccr4, active compounds read low 0.966 | locus YAL026C, strain drs2, active compounds read low 0.982 | locus YAL030W, strain snc1, active compounds read low 0.985 | locus YBL061C, strain skt5, active compounds read low 0.975 | locus YBR009C, strain hhf1, active compounds read low 0.939 | locus YBR023C, strain chs3, active compounds read low 0.963 | locus YBR171W, strain sec66, active compounds read low 0.955 | locus YBR231C, strain swc5, active compounds read low 0.981 | locus YBR279W, strain paf1, active compounds read low 0.97 | locus YCL011C, strain gbp2, active compounds read low 0.974 | locus YCL016C, strain dcc1, active compounds read low 0.985 | locus YCL069W, strain vba3, active compounds read low 0.963 | locus YCR088W, strain abp1, active compounds read low 0.966 | locus YDL005C, strain med2, active compounds read low 0.959 | locus YDL040C, strain nat1, active compounds read low 0.964 | locus YDR001C, strain nth1, active compounds read low 0.971 | locus YDR069C, strain doa4, active compounds read low 0.95 | locus YDR137W, strain rgp1, active compounds read low 0.976 | locus YDR159W, strain sac3, active compounds read low 0.89 | locus YDR195W, strain ref2 0.976 | locus YDR297W, strain sur2, active compounds read low 0.975 | locus YDR334W, strain swr1, active compounds read low 0.929 | locus YDR335W, strain msn5, active compounds read low 0.961 | locus YDR392W, strain spt3, active compounds read low 0.886 | locus YEL003W, strain gim4, active compounds read low 0.972 | locus YEL037C, strain rad23, active compounds read low 0.964 | locus YEL061C, strain CIN8 (second series), active compounds read low 0.96 | locus YER015W, strain faa2, active compounds read low 0.978 | locus YER016W, strain bim1, active compounds read low 0.988 | locus YER111C, strain swi4, active compounds read low 0.988 | locus YER155C, strain BEM2 (second series), active compounds read low 0.958 | locus YFR010W, strain ubp6, active compounds read low 0.948 | locus YGL167C, strain pmr1, active compounds read low 0.939 | locus YGL173C, strain kem1, active compounds read low 0.966 | locus YGL227W, strain vid30, active compounds read low 0.974 | locus YGL240W, strain doc1, active compounds read low 0.953 | locus YGL253W, strain hxk2, active compounds read low 0.952 | locus YHR013C, strain ard1, active compounds read low 0.954 | locus YHR027C, strain rpn1, active compounds read low 0.967 | [2] 1.01 | [3] 1.02 | locus YHR142W, strain chs7, active compounds read low 0.981 | locus YJL092W, strain hpr5, active compounds read low 0.971 | locus YJL095W, strain BCK1 (second series), active compounds read low 0.978 | [4] 1.02 | locus YJL115W, strain asf1, active compounds read low 0.948 | locus YJL129C, strain trk1, active compounds read low 0.981 | locus YJL154C, strain vps35, active compounds read low 0.96 | locus YJL164C, strain tpk1, active compounds read low 0.971 | locus YJL166W, strain qcr8, active compounds read low 0.95 | [5] 0.925 | locus YKL160W, strain elf1, active compounds read low 0.989 | locus YKR026C, strain gcn3, active compounds read low 0.942 | locus YKR091W, strain srl3, active compounds read low 0.96 | locus YLL001W, strain dnm1, active compounds read low 0.954 | locus YLL026W, active compounds read low 0.985 | locus YLL041C, strain sdh2, active compounds read low 0.964 | locus YLR027C, strain aat2, active compounds read low 0.98 | [6] 0.997 | locus YLR221C, strain rsa3, active compounds read low 0.956 | locus YLR258W, strain gsy2, active compounds read low 0.966 | locus YLR262C, strain YPT6 (second series), active compounds read low 0.943 | locus YLR320W, strain mms22, active compounds read low 0.937 | locus YLR342W, strain FKS1, active compounds read low 0.981 | locus YLR357W, strain rsc2, active compounds read low 0.888 | locus YLR370C, strain arc18, active compounds read low 0.955 | locus YLR384C, strain iki3, active compounds read low 0.971 | locus YML120C, strain ndi1, active compounds read low 0.964 | locus YMR058W, strain fet3, active compounds read low 0.981 | locus YMR125W, strain sto1, active compounds read low 0.918 | locus YMR129W, active compounds read low 0.961 | locus YMR205C, strain PFK2, active compounds read low 0.955 | locus YMR231W, strain pep5, active compounds read low 0.967 | locus YNL071W, strain lat1, active compounds read low 0.958 | [7] 0.942 | locus YNL209W, strain ssb2, active compounds read low 0.955 | locus YNL248C, strain rpa49, active compounds read low 0.925 | locus YNL322C, strain KRE1 (second series), active compounds read low 0.966 | locus YNR049C, strain mso1, active compounds read low 0.948 | locus YOR001W, strain rrp6, active compounds read low 0.938 | locus YOR070C, strain gyp1, active compounds read low 0.98 | locus YOR080W, strain dia2, active compounds read low 0.942 | locus YOR083W, strain WHI5, active compounds read low 0.946 | locus YOR106W, strain vam3, active compounds read low 0.983 | [8] 1 | locus YOR265W, strain rbl2, active compounds read low 0.978 | locus YOR270C, strain vph1, active compounds read low 0.931 | locus YOR290C, strain snf2, active compounds read low 0.989 | locus YPL051W, strain arl3, active compounds read low 0.989 | locus YPL078C, strain atp4, active compounds read low 0.991 | locus YPL106C, strain sse1, active compounds read low 0.956 | locus YPL240C, strain hsp82, active compounds read low 0.976 | [9] 1.01
